Experimental data taken from ChEMBL document CHEMBL3988442, “University of Dundee, Small-Polar-MMV Screening Library” (2021).
For some assays here: Results with a measured potency or affinity are listed apart.

Experiments:
Parameters in all cases: scale not given: direction of the effect not stated beside the values
[1] = target: Protein translocase subunit SecA (Escherichia coli (strain K12)) (UniProt P10408); assay: Assay to Identify E. coli SecA ATPase Inhibitors; type: functional; details: 30 µM
[2] = target: T1, Ubiquitin-activating enzyme e1, putative (Leishmania donovani (strain BPK282A1)) (UniProt E9BSI1); assay: Leishmania donovani Ubiquitin Activating Enzyme (LdE1); type: functional; details: 30 µM
T1 sequence (whole entry): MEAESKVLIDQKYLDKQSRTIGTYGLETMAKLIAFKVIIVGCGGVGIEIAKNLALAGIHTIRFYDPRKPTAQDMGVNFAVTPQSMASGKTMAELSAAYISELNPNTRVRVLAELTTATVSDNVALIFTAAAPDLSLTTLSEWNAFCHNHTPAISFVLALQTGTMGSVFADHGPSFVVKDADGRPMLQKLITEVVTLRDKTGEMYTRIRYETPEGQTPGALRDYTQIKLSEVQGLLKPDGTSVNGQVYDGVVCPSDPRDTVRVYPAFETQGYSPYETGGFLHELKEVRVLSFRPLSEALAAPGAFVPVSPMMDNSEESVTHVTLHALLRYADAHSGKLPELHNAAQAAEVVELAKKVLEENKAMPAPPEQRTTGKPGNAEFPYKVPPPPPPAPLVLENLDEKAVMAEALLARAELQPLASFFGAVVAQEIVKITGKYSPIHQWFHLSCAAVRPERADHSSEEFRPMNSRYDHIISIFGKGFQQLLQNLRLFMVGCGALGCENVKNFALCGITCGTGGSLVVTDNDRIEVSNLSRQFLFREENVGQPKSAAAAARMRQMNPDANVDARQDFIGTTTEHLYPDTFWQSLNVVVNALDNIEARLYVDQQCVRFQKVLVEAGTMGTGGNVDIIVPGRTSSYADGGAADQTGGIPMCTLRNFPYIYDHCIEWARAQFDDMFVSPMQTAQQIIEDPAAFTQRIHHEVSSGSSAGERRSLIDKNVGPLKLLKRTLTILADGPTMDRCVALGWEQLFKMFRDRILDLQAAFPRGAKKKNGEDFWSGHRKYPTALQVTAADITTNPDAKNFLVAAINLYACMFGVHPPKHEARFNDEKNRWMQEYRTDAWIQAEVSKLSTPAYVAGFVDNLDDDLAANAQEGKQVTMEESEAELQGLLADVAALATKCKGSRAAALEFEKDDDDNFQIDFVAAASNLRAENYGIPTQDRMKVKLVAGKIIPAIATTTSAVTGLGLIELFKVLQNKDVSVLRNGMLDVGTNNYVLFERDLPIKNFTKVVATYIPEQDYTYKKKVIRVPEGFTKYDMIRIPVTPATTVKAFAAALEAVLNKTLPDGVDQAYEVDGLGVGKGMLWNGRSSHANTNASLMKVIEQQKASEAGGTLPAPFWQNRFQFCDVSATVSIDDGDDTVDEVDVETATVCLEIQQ

[3] = target: AMP-activated protein kinase, AMPK (Homo sapiens) (UniProt P54646+O43741+P54619+Q9UGJ0+Q9Y478+Q13131+Q9UGI9); assay: AMP-dependent Kinase enzyme assay. An in vitro enzyme assay that detects ADP turnover that is directly proportional to AMPK activity. This uses naive AMPK that is activated during the assay with MK-8722; type: functional; details: 30 µM
[4] = target: Sialic acid-binding Ig-like lectin 9 (Homo sapiens) (UniProt Q9Y336); assay: Hs-Siglec9 ALPHAscreen SOP 20170721; details: 10 µM
Trypanosoma cruzi = assay: Trypanosoma cruzi phosphomannomutase and mannose-1-phosphate guanylyltransferase assay; type: functional; details: 10 µM
[5] = target: T2, Arginase-2, mitochondrial (Homo sapiens) (UniProt P78540); assay: in vitro enzyme assay to detect the production of urea directly proportional to the activity of Arginase II; type: functional; details: 33.3 µM; note: in the data most compounds retested in dose-response had high values
T2 sequence (whole entry): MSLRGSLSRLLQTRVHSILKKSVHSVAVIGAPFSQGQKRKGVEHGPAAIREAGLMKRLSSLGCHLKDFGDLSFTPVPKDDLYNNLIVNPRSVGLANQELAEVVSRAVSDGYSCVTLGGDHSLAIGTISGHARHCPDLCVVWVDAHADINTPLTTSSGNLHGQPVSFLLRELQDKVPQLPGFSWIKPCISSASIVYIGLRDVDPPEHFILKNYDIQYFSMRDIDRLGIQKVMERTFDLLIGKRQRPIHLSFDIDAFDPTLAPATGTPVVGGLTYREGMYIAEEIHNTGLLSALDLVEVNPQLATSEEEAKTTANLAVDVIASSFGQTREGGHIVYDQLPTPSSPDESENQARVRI

[6] = target: T3, Proteasome subunit beta (Trypanosoma cruzi) (UniProt O96673); assay: Trypanosoma cruzi proteasome chymotrypsin-like activity (TcProtChymo) assay.; note: in the data most compounds retested in dose-response had high values; type: functional; details: 9.37 µM
T3 sequence (whole entry): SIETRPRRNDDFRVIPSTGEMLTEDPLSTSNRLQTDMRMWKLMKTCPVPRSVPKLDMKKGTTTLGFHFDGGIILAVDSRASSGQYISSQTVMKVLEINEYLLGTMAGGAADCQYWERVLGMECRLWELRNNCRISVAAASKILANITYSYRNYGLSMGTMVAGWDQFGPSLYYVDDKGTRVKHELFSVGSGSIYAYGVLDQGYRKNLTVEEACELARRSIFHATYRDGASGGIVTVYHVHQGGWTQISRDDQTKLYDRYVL

Homo sapiens = organism: Homo sapiens; assay: To identify inhibition of the IFN signalling (Jak-Stat) pathway via expression of an eGFP reporter gene under the control of an IFN-stimulated response element (ISRE) containing MxA promoter.; type: functional; details: 30 µM
[7] = target: T4, Tyrosyl-tRNA synthetase, putative (Trypanosoma cruzi (strain CL Brener)) (UniProt Q4DSP6); assay: Trypanosoma cruzi tyrosyl tRNA synthetase (TcYRS) _High Tyrosine SOP; type: functional; details: 30 µM; note: in the data most compounds retested in dose-response had high values
T4 sequence (whole entry): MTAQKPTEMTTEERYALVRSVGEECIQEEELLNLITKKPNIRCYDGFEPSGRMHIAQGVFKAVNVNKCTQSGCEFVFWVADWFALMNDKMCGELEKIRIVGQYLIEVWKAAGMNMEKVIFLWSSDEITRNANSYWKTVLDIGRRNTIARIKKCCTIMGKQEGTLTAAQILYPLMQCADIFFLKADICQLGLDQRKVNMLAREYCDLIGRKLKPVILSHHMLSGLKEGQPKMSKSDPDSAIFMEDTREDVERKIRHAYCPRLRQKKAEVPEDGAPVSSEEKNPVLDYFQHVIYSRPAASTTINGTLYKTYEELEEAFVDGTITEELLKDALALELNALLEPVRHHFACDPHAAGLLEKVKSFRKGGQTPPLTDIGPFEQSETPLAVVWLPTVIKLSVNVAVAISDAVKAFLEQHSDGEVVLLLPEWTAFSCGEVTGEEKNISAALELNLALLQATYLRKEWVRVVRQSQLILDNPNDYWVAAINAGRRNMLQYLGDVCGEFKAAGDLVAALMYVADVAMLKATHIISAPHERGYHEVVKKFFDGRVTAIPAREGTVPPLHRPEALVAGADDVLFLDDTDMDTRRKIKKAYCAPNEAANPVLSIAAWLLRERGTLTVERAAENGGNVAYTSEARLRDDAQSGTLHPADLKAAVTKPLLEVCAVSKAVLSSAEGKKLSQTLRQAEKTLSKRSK

[8] = target: T4, Tyrosyl-tRNA synthetase, putative (Trypanosoma cruzi (strain CL Brener)); assay: Trypanosoma cruzi tyrosyl tRNA synthetase (TcYRS) SOP; type: functional; details: 30 µM
[9] = target: Chromo domain-containing protein 1 (Saccharomyces cerevisiae (strain ATCC 204508 / S288c) (Baker's yeast)) (UniProt P32657); assay: ScCHD-1 Enzyme Inhibition Assay; type: functional; details: 30 µM; note: in the data most compounds retested in dose-response had high values
Chromo domain-containing protein 1 (Saccharomyces cerevisiae (strain ATCC 204508 / S288c) (Baker's yeast)), sequence (P32657 whole entry, the tested form may be a part): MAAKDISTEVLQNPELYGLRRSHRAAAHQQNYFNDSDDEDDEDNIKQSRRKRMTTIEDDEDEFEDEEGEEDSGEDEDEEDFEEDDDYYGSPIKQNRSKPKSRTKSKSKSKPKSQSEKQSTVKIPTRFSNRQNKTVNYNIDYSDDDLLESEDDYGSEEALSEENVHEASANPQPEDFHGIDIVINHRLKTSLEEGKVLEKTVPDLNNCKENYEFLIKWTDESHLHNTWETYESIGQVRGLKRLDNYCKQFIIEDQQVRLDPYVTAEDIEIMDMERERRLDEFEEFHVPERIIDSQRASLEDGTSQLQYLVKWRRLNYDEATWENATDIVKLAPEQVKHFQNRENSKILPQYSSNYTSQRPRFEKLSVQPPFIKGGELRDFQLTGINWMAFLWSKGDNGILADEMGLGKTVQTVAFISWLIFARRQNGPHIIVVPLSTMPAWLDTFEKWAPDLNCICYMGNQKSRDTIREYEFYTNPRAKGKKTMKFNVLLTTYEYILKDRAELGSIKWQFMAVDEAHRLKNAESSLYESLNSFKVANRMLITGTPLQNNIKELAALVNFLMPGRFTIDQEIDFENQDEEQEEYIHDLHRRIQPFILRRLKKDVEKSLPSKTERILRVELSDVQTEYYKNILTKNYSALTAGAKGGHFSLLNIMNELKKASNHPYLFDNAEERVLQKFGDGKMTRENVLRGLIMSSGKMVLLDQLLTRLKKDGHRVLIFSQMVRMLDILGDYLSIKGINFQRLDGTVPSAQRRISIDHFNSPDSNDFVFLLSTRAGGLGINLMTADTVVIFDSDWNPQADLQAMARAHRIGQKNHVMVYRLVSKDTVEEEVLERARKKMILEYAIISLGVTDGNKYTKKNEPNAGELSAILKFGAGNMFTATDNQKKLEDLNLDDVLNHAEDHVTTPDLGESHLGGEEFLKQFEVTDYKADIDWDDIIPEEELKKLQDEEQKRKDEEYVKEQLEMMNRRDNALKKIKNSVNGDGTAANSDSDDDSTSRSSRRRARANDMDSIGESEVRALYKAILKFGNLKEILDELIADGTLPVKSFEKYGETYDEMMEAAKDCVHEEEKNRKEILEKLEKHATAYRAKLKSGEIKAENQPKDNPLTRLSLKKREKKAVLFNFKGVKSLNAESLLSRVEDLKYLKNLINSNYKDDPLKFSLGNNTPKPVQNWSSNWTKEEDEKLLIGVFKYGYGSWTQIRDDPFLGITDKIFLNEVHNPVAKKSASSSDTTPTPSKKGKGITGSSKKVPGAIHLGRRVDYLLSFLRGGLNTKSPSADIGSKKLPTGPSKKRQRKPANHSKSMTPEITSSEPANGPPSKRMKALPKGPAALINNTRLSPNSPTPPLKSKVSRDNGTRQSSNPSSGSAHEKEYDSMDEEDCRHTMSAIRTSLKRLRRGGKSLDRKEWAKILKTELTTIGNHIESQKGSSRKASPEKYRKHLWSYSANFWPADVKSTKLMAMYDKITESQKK

Sialic acid-binding Ig-like lectin 9 (Homo sapiens), sequence (Q9Y336 whole entry): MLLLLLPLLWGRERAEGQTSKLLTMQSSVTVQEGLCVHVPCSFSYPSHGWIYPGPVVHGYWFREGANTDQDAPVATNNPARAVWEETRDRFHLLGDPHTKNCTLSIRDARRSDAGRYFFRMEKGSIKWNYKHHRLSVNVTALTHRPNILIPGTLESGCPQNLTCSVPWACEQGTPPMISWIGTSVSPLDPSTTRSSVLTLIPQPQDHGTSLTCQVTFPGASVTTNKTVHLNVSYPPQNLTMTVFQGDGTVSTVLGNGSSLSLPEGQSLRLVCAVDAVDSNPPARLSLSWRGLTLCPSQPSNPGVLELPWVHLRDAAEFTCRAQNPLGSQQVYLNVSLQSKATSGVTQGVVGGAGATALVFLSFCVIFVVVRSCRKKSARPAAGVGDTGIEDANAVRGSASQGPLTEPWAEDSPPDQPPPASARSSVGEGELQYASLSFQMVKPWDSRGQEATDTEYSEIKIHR
Protein translocase subunit SecA (Escherichia coli (strain K12)), sequence (P10408 whole entry): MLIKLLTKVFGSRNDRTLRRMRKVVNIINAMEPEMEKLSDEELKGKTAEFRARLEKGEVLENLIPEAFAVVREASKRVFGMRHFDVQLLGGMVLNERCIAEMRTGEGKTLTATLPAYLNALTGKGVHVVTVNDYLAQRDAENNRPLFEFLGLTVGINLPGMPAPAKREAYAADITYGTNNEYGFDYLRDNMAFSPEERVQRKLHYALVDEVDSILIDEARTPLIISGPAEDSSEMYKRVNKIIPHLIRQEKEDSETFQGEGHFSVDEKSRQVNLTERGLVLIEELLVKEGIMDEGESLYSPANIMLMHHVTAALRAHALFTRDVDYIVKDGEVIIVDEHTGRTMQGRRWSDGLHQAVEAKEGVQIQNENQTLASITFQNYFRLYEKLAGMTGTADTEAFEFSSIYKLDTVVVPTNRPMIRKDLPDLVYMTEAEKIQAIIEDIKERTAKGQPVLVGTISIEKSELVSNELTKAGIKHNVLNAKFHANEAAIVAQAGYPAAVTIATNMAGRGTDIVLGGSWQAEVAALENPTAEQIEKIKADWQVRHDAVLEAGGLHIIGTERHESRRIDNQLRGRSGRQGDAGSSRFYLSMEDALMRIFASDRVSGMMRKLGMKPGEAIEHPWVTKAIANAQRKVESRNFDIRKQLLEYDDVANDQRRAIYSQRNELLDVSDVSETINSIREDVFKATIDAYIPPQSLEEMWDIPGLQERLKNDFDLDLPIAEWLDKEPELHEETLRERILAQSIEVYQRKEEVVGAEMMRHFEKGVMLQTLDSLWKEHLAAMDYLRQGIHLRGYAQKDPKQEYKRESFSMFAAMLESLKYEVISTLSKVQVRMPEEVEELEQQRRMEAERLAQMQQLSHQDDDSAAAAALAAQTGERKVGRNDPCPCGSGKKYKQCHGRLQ

Structure (SMILES) | Percent Effect [1] | Percent Effect [2] | Percent Effect [3] | Percent Effect [4] | Percent Effect (Trypanosoma cruzi) | Percent Effect [5] | Percent Effect [6] | Percent Effect (Homo sapiens) | Percent Effect [7] | Percent Effect [8] | Percent Effect [9]
O=C(NCCS(=O)(=O)N1CCc2ccccc21)c1c(O)cc(F)cc1F | -5.35% | 2.6% | -0.496% | -10.7% | 4.41% | -6.11% | 8% | 4.49% | -12.4% | 0% | -23.1%
CCOCCn1nc(C)cc1C(=O)N1CCOCC(CO)C1 (configuration not stated) | -2.3% | 18.9% | 0.311% | 24.4% | 7.14% | 31.9% | 22.1% | 1.44% | 3.7% | 12.2% | -10.6%
CC(=O)N1CCC(c2ccnc(Nc3cncnc3)n2)C1 (configuration not stated) | -2.09% | 13.3% | 12.8% | -1.51% | -0.394% | 0.699% | -0.793% | 8.94% | 7.45% | 14.1% | -3.42%
Cn1nc(C2CN(C(=O)c3cscn3)C2)c2nccnc21 | -0.655% | 17.6% | -2.02% | -2.09% | 1.38% | 2.55% | 17.2% | 8.4% | 6.45% | 11.7% | -18.2%
CC(C)NC(=O)NCCCc1cc(N)n(-c2ccccc2)n1 | -2.64% | 5.48% | -7.43% | 15.8% | 5.09% | -6.82% | 24.8% | 14.3% | 5.38% | 17.5% | -8.17%
Cc1nc(-c2ccc(Cl)s2)sc1C(=O)NCCS(N)(=O)=O | -5.36% | 10.8% | 20% | 14.1% | -1.95% | 2.4% | 9.34% | 6.3% | 5.94% | 13.4% | 0.478%
Cn1cnnc1C1CCCN(C(=O)c2cnc3ccccc3n2)C1 (configuration not stated) | -5.29% | -18.2% | 6.07% | 1.12% | 0.49% | -1.47% | 5.58% | 17.6% | 7.62% | 11.8% | -15.4%
COc1ccc(CNC(C)c2cccc(Cl)c2)c(OC)c1OC (configuration not stated) | -1.96% | 10.7% | -5.69% | 5.99% | 6.52% | 4.69% | 5.58% | 16.5% | 0.546% | 6.17% | -1.65%
CNC(=O)[C@@]12CCC3(CCN(C(C)=O)CC3)[C@@H]1CN(S(C)(=O)=O)C2 | -4.16% | 8.11% | -2.4% | -2.81% | -4.01% | 4.22% | -0.0858% | 1.1% | 5.38% | 6.17% | -3.18%
CCOC[C@@H]1CCC[C@@]12CN(Cc1nccs1)CCO2 | 0.173% | 16% | -1.62% | -5.32% | 0.787% | 3.5% | 17.4% | 10.8% | 7.45% | 19.2% | -7.27%
O=C(NS(=O)(=O)c1cc(Cl)sc1Cl)c1cccc2c1OCCO2 | -8.74% | -11% | 3.09% | -2.91% | -6.07% | -1.36% | 13.5% | 24.9% | -22.6% | -42.5% | -4.53%
Cc1nn(C)c(Cl)c1C1CCCN1c1ncnc2sccc12 (configuration not stated) | -6.84% | -2.67% | -2.13% | 8.98% | 5.36% | 7.29% | 1.4% | 35.8% | 0.546% | 3.7% | 0.644%
CC(=O)N1CCCN(C(=O)c2ccn(-c3cccc(Cl)c3)n2)CC1 | -2.55% | 15.6% | -0.208% | -4.72% | -4.31% | -1.42% | 12.8% | 10.3% | 5.83% | 14.6% | -6%
CC(C)C(NC(=O)NCC1(CO)CC1)c1nnc2n1CCC2 (configuration not stated) | -7.18% | 13.5% | 2.82% | 15.2% | 2.54% | 4.58% | 11.2% | 10.4% | 7.92% | 11% | -9.98%
O=C(NCCc1nnc2n1CCC2)NC1(c2cccc(F)c2)CC1 | -3.06% | 15.8% | 4.44% | -2.57% | -3.6% | -3.55% | 14.1% | 11% | 0% | 10.4% | -3.66%
Cc1cc(C)c(CNC(=O)NCC2CCCO2)c(=O)[nH]1 (configuration not stated) | -9.94% | 2.63% | 3.27% | 0.242% | -5.64% | -2.3% | -2.17% | 19.5% | -3.43% | -2.44% | 2.35%
CC(C(=O)N1CCN(c2ccccc2Cl)CC1)n1cncn1 (configuration not stated) | -2.18% | 11.4% | 2.71% | 2.76% | 1.33% | -1.07% | 15.3% | 5.34% | 0% | 10.1% | -25.6%
CC(C)N(C)Cc1nnc2n1CCCN(C(=O)c1ccco1)C2 | -1.99% | 10.4% | 3.35% | 2.67% | 1.08% | 13.6% | 14.3% | 24.5% | 7.41% | 14.1% | -7.03%
N#Cc1ccnc(N2CCC(c3nccn3Cc3cscn3)CC2)c1 | -1.75% | 13.3% | 2.35% | 5.36% | 3.8% | 0% | 15.5% | 21.8% | 4.92% | 13.6% | -7.45%
CCc1c(C)nc2n(c1=O)CC(C(=O)Nc1nc3c(s1)CCCC3)CS2 (configuration not stated) | -2.52% | 13% | 6.33% | 7.47% | 2.86% | -4.52% | 7.66% | 18.6% | 6.35% | 14.1% | -8.32%
CCc1nc(C)c(C(=O)NCCNc2ncccn2)s1 | -4.61% | 15.8% | -1.87% | -4.05% | -2.52% | 0% | 2.28% | -2.51% | 9.36% | 16.1% | -3.7%
O=C1COC2(CCN(CC3CC3)CC2)CN1c1ccccc1 | -0.394% | 2.74% | -5.09% | 8.07% | 4.17% | -2% | 18.6% | -21.4% | 9.38% | 8.64% | -1.91%
